CHT block: inhibits the human high affinity choline transporter; Q9GZV3; CHT-expressing cells, membrane potential dye, choline response; stronger effect = lower value; B-score at 10 µM; 0.86% of 310,000 active; AID 488975;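 active means B-score over 3 SD under the library average, and starting fluorescence ratio not unusually high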;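 further: choline stimulus applied at its EC90 after an EC20 pre-addition; B-score computed on integrated fluorescence ratio after choline addition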
MEKK2 WT-MEK5: raises or lowers MEK5 binding to wildtype human MEKK2 PB1 domain; 1.1% of 290,000 active; bead flow cytometry, Alexa488-MEK5 binding to MEKK2 WT; actives lie on both sides; binding response (% of control), % at 10 µM; Q9Y2U5; AID 1531; in the data active means binding response below about 67% or above about 130%
MEKK3 PB1 HTS: modulators (inhibitors or enhancers) of MEK5 binding to human MEKK3 PB1 domain. binding response (% of control), % at 10 µM. AID 1529. bead-based flow cytometry, Alexa488-MEK5 binding to MEKK3; actives lie on both sides; 0 = blocked by unlabeled MEK5, 100 = vehicle. 1.4% of 290,000 active;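 active means binding response more than 3 SD above or below the average of its plate-row segment, actives on both sides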;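 further: Alexa488 bead fluorescence after subtracting the streptavidin-only scavenger bead signal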
Target sequence (Q99759 whole entry, looked up, the tested form may be a part): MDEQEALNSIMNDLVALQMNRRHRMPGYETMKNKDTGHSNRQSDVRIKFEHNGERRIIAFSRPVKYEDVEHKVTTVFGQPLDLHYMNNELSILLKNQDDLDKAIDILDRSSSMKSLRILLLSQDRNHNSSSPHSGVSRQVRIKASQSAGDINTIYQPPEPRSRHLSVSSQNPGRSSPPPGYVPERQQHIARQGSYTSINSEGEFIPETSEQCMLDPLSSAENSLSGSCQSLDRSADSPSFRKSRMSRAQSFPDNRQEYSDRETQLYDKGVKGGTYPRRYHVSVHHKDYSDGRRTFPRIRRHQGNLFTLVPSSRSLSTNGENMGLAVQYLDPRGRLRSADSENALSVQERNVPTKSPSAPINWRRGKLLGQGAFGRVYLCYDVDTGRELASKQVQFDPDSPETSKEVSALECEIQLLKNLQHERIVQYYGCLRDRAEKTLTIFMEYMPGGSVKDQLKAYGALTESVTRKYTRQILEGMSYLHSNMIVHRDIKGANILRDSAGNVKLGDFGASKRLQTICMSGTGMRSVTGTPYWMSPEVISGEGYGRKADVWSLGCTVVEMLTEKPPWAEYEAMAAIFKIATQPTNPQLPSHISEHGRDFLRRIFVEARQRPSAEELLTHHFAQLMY
SUMO Mot1 rescue: blocks SUMOylation pathway, rescuing yeast Mot1-301 growth; S. cerevisiae Mot1-301 growth rescue, ATP luminescence, 38.5C; percent above DMSO median, 100 means doubled; growth rescue, % at 18.8 µM; 1% of 320,000 active;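 active means every valid replicate shows activation above 250% relative to neutral control wells; inactive means the rest, any valid replicate at or below 250%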;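 further: OY570 slx delta 5 strain wells were the positive control but not used for scaling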
CHT PAM: allosteric activators of human choline transporter CHT. Q9GZV3. B-score at 10 µM. AID 488977. 0.49% of 310,000 active. CHT-expressing cells, membrane potential dye, choline EC20; stronger effect = higher value; LV-AA mutant CHT in HEK293 cells;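 active means initial fluorescence not abnormally high and integrated response B-score, plate-corrected, over 3 SD above library mean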
MEKK2mut PB1 HTS: signal of MEK5 binding to mutant human MEKK2 PB1 domain; bead flow cytometry, Alexa488-MEK5 binding to MEKK2 mutant; percent response, % at 10 µM; 0.35% of 290,000 active; AID 1530; in the data active means percent response above about 24%, passing the limit was not always enough
Mot1 SUMO dose: inhibits SUMO pathway, affecting Mot1-301 yeast growth; shares compounds with SUMO Mot1 rescue; S. cerevisiae Mot1-301 galactose growth, ATP luminescence, 24 h; -100 = growth of slx-deleted rescue strain; growth activity, percent, % at 42 µM; 2,300 tested, under 10 active; AID 493004;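 active means Signal drops as the depositor expects, and the fitted half-maximal dose is no more than ten times the top valid tested dose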;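 further: more negative values mean stronger growth rescue toward the control strain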
* = called active by the depositor; i = inactive; nt = not tested or not shown; + = active, no number. Only some compounds are listed: those with a hit (about 4.1% of all), similar ones and a draw of the others.

SMILES | CHT block | MEKK2 WT-MEK5 | MEKK3 PB1 HTS | SUMO Mot1 rescue | CHT PAM | MEKK2mut PB1 HTS | Mot1 SUMO dose
C=CC[N+]1(CC#Cc2ccccc2)CCCC1 | i | 99 | 100 | 393* | i | -2 | 0
O=C(COC(=O)c1cc2ccccc2oc1=O)Nc1ccc(F)cc1F | i | 99 | 99 | -10 | i | -1 | nt
COc1ccccc1-c1nnc(SCC(=O)NC2CCS(=O)(=O)C2)n1N (stereo not drawn) | i | nt | nt | + | i | nt | 0
Cc1ccc(S(=O)(=O)Nc2ccccc2)cc1C(=O)N1CCCC1 | i | 102 | 98 | 359 | i | -1 | nt
CCCCCC(=O)NNC1=NCC(Cc2cccc(Cl)c2)S1 (stereo not drawn) | i | 79 | 79 | 734* | i | -18 | 1
CN(C/C=C/c1ccccc1[N+](=O)[O-])Cc1ccccc1 | i | 107 | 104 | 372* | i | 8 | 0
COc1ccc(S(=O)(=O)NCC(=O)N(CC(=O)NCC2CCCO2)c2ccccc2C)cc1 (stereo not drawn) | i | 99 | 103 | 921* | i | 3 | 1
OCC[C@@H]1C[C@H](O)[C@@H](O)[C@]2(CCc3ccccc3O2)O1 | i | 92 | 99 | 323 | i | -5 | nt
NS(=O)(=O)c1ccc(-c2ccc(/C=C3\C(=O)Nc4ccccc43)o2)cc1 | i | 122 | 98 | 7 | i | -1 | nt
O=C(CN1C(=O)NC2(CCCC2)C1=O)Nc1nc2ccccc2s1 | i | nt | nt | 89 | i | nt | nt
C=C(C)CN(CC)C(=O)CCc1nnc(CCCc2ccccc2)o1 | i | 105 | 102 | 2 | i | 10 | nt
COc1ccc(OCC(O)CN2C(=O)NC(C)(C)C2=O)cc1 (stereo not drawn) | i | 102 | 109 | + | i | 1 | 2
CNS(=O)(=O)c1cccc(C(=O)OCC(=O)Nc2ccc(OC)cc2[N+](=O)[O-])c1 | i | 97 | 108 | 810* | i | -5 | 0
Cc1ccc(CNC(=O)C2CCN(C(=O)Nc3ccccc3)CC2)cc1 | i | 98 | 97 | 2 | i | 5 | nt
CN(C)CCOC(=O)CCc1ccccc1 | i | 109 | 108 | 560* | i | 13 | 0
COc1ccc(OCC(=O)Nc2ccncc2)cc1 | i | 93 | 102 | -3 | i | -1 | nt
Cc1cccc(N2C(S)=C(C#N)C(=O)NC2c2ccco2)c1 (stereo not drawn) | i | 81 | 101 | -7 | i | -12 | nt
CC(=O)Nn1c(-c2ccccc2)cc2ccccc21 | i | 105 | 109 | 9 | i | 7 | nt
Cc1nc(SCC(=O)NCc2ccc3c(c2)OCO3)nc(C)c1C | nt | nt | nt | -5 | nt | nt | nt
CC(NC(=O)C1CCCN(S(=O)(=O)N2CCOCC2)C1)c1ccccc1 (stereo not drawn) | i | 100 | 97 | 368* | i | -4 | 0
CSc1ccccc1NC(=S)NCc1ccc(Cl)cc1 | i | 95 | 100 | 6 | i | -2 | nt
O=C(Nc1ccc([N+](=O)[O-])cn1)C1CC1 | i | 99 | 99 | 573* | i | 1 | 1
CN1CCN(C(=O)CCN2C(=O)/C(=C/c3ccccc3Cl)SC2=S)CC1 | i | 108 | 106 | 378* | i | -5 | -1
CCCOC(=O)c1c(NC(=O)/C=C/c2cnn(C)c2C)sc(C(=O)OC)c1C | i | 100 | 95 | + | i | -3 | 0
CCOC(=O)C1C(=O)NC(SCC(=O)Nc2nccs2)=C(C#N)C1c1ccccc1OCC (stereo not drawn) | i | 79 | 78 | 633* | i | -7 | 0
COC(=O)c1ccccc1NC(=O)CSc1nnnn1CC(=O)O | i | 99 | 102 | 616* | i | -5 | 0
CC1CN(Cc2nc3c(c(=O)n(C)c(=O)n3C)n2CCc2ccccc2)CC(C)O1 (stereo not drawn) | i | 109 | 108 | -11 | i | 12 | nt

Screens deposited in PubChem by several laboratories.
